# From PubChem BioAssay
# Active and inactive are the calls of the source.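 The calls were made as follows, unless noted: active = compound raises GLP1 secretion from the human gut endocrine cells, with no numeric limit stated; inactive = the rest.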 Non-standard residues stand in square brackets, D forms with d. Residues, ends and D or L forms follow the SMILES beside them. pGlu = O=C1CC[C@@H](C(=O)O)N1
# Tests used:
# [1] = stimulators of nuclear beta-catenin in C2C12, primary screen, imaging, WNT3A-conditioned medium, mouse C2C12, NPC library (AID 1117326; in the data active = nuclear beta-catenin stimulation mostly above about 4.2%, no sharp cut-off; inactive = mostly below about 10%; also: reference of the scale not given here); details: stronger effect = higher value
# [2] = stimulators of insulin release from INS-1E, primary screen, cell-based, 5 mM glucose, NPC library (AID 1117329;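 active = compound raises insulin release from rat beta cells at 5 mM glucose, no numeric limit stated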; also: reference of the scale not given here); details: rat INS-1E insulin secretion, at 10 µM, stronger effect = higher value
# [3] = growth inhibition of GSK3B-pretreated HCT116 cells – cell-based, CellTiter-Glo, 0.2 to 20 µM (AID 1117336;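 active = compounds lowering colon cancer cell viability after pretreatment blocking the GSK3B kinase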); details: HCT116 viability after GSK3B inhibitor, at 20 µM, stronger effect = higher value
# [4] = inhibition of endothelial tube formation, primary screen, imaging, VEGF stimulated, CD31 staining, tube area, NPC library (AID 1117340;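 active = compound that reduces growth-factor-driven endothelial tube area in a mixed cell culture, no cutoff stated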); details: VEGF-stimulated ADSC/ECFC co-culture, at 10 µM, stronger effect = higher value
# [5] = glucagon-like peptide 1 release enhancers, primary assay, NCI-H716 cell line, NPC library (AID 1117341); details: NCI-H716 cells, at 10 µM, stronger effect = higher value; also: reference of the scale not given here
# [6] = HCT116 colon cancer cell growth inhibition, primary screen, CellTiter-Glo luminescence, NPC library (AID 1117342;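 active = compounds that lower survival of HCT116 colon cancer cells in the luminescence readout, no numeric limit stated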); details: at 20 µM (top of the series)
# [7] = CellTiter-Glo luminescent readout of SW480 viability loss, NPC library primary (AID 1117343;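 active = compounds that lower viability of the colon cancer cells in the luminescence readout, with no numeric limit stated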); details: CellTiter-Glo luminescence; at 20 µM (top of the series)
# [8] = decreased DLD-1 cellular survival, CellTiter-Glo luminescent readout, NPC compound collection, primary HTS (AID 1117346;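 active = compounds that lower survival of DLD-1 colon cancer cells in the luminescence readout, no cutoff given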); details: DLD-1 viability, CellTiter-Glo luminescence; at 20 µM (top of the series)
SMILES,nuclear beta-catenin stimulation ([1]; at 10 µM),"nuclear beta-catenin stimulation ([1]; stimulation, at 2 µM)",insulin secretion stimulation [2],viability decrease [3],tube area decrease [4],GLP1 secretion stimulation [5],inhibition of viability [6],viability decrease (inhibition) [7],viability decrease (inhibition) [8]
O=C(c1ccco1)N1CCNCC1,4.5% (inactive),-0.4%,0.1% (inactive),-3.6% (inactive),-16.6% (inactive),-0.5% (inactive),-8.9% (inactive),-21.1% (inactive),5.4% (inactive)
Cc1cccc(C)c1NC(=O)CN(CC(=O)O)CC(=O)O,0.4% (inactive),0.2%,-2.1% (inactive),-0.05% (inactive),-22.7% (inactive),1.6% (inactive),2.2% (inactive),43.5% (inactive),8.9% (inactive)
COC(=O)Nc1nc2ccc(C(=O)C3CC3)cc2[nH]1,41.8% (active),54.5%,1.9% (inactive),93.1% (active),103% (active),-0.3% (inactive),87.9% (active),32.9% (inactive),51.6% (active)
O=C(O)CNC(=O)CNC(=O)CNC(=O)CSC(=O)c1ccccc1,-0.8% (inactive),-1.6%,1.2% (inactive),-1.9% (inactive),-8.3% (inactive),4.6% (inactive),0.6% (inactive),12.5% (inactive),14.5% (inactive)
c1ccc(OCc2ccc(CCCN3CCOCC3)cc2)cc1,-1% (inactive),0.3%,4.5% (inactive),32.1% (inactive),14% (inactive),-0.1% (inactive),54.5% (active),34.7% (active),19.4% (inactive)
Cc1oc(=O)oc1COC(=O)[C@@H]1N2C(=O)[C@@H](NC(=O)[C@H](N)c3ccccc3)[C@H]2SC1(C)C,0.5% (inactive),1.3%,-1% (inactive),-11.1% (inactive),-10.3% (inactive),-1.9% (inactive),-15.2% (inactive),25.1% (inactive),-14.8% (inactive)
CCCCCCCCCCCCOCCOCCOCCOCCOCCOCCOCCOCCOCCO,3.9% (inactive),1.9%,0.8% (inactive),78.1% (active),47.8% (active),33.5% (active),96.8% (active),124% (active),104% (active)
CC(C)NCCCC1(C(N)=O)c2ccccc2-c2ccccc21,3.9% (inactive),0.2%,0.2% (inactive),-48.2% (inactive),24.7% (inactive),-2.8% (inactive),-11.9% (inactive),1.7% (inactive),-17% (inactive)
Cc1cnc(NS(=O)(=O)c2ccc(N)cc2)nc1,1.1% (inactive),-0.7%,1.8% (inactive),7.4% (inactive),-8.2% (inactive),-0.6% (inactive),-6.6% (inactive),7.7% (inactive),6.6% (inactive)
O=P(O)(O)C(O)(Cc1cnc2ccccn12)P(=O)(O)O,-0.5% (inactive),1.4%,-0.3% (inactive),2.2% (inactive),7.8% (inactive),4.3% (inactive),13.5% (active),3.6% (inactive),9.7% (inactive)
CCNC(=O)[C@@H]1CCCN1C(=O)[C@H](CCCN=C(N)N)NC(=O)[C@H](CC(C)C)NC(=O)CNC(=O)[C@H](Cc1ccc(O)cc1)NC(=O)[C@H](CO)NC(=O)[C@H](Cc1c[nH]c2ccccc12)NC(=O)[C@H](Cc1cnc[nH]1)NC(=O)[C@@H]1CCC(=O)N1 ([pGlu]HWSYGLRP-NHEt),0.5% (inactive),-0.6%,-0.8% (inactive),32.1% (inactive),-2.8% (inactive),-2.8% (inactive),33% (inactive),25.1% (inactive),29.7% (inactive)
CCOC(=O)CN1CCCC1=O,1.9% (inactive),21%,2.1% (inactive),1.1% (inactive),-17.2% (inactive),-1.8% (inactive),-0.8% (active),-15.1% (inactive),1% (inactive)
O=C(Nc1ncc([N+](=O)[O-])s1)c1cccs1,-2.8% (inactive),-1.2%,-0.4% (inactive),45.8% (inactive),46.3% (active),-0.9% (inactive),41.2% (inactive),43.6% (inactive),67.5% (active)
CCOC(=O)c1cc(=O)c2c(OCC(COc3cccc4oc(C(=O)OCC)cc(=O)c34)OC(=O)[C@@H](N)CCCCN)cccc2o1,0.5% (inactive),1.2%,-1.2% (inactive),-30% (inactive),4.5% (inactive),7.5% (inactive),-25.1% (inactive),-75% (inactive),-11.5% (inactive)
CC(C)=CCC1C(=O)N(c2ccccc2)N(c2ccccc2)C1=O,-0.3% (inactive),0.3%,-1.2% (inactive),45.1% (inactive),8.8% (inactive),-1.5% (inactive),-4.6% (inactive),78.1% (active),26.2% (inactive)
CC(C)=CCCC(C)=CCCC(C)=CCCC(C)=CCC1=C(C)C(=O)c2ccccc2C1=O,-0.4% (inactive),0%,0.5% (inactive),27.6% (inactive),3.6% (inactive),-0.8% (inactive),37.8% (inactive),12.3% (inactive),11.1% (inactive)
NS(=O)(=O)c1ccc(N2CCCCS2(=O)=O)cc1,0.5% (inactive),-0.6%,-0.3% (inactive),-15.7% (inactive),5.1% (inactive),-1.7% (inactive),-8.93% (inactive),29% (inactive),-6.9% (inactive)
CCOc1ccc(NS(=O)(=O)c2ccc(N)cc2)nn1,-0.3% (inactive),0.4%,-0.2% (inactive),1.55% (inactive),-25.2% (inactive),2.6% (inactive),-1.7% (inactive),29.4% (inactive),4.15% (inactive)
CO/N=C(/C(=O)N[C@@H]1C(=O)N2C(C(=O)O)=C(Cn3nnc(C)n3)CS[C@H]12)c1csc(N)n1,-0.1% (inactive),-1%,3.2% (inactive),2.9% (inactive),13.4% (inactive),0.9% (inactive),-1.5% (inactive),10.8% (inactive),1% (inactive)
CNC(=O)c1cnn(-c2nc(N)c3ncn([C@@H]4O[C@H](CO)[C@@H](O)[C@H]4O)c3n2)c1,2.6% (inactive),4.8%,-0.3% (inactive),3.8% (inactive),20.4% (inactive),4.6% (inactive),1% (inactive),6.8% (inactive),-13.2% (inactive)
c1ccc2sc(SSc3nc4ccccc4s3)nc2c1,2.2% (inactive),0.3%,-0.6% (inactive),-0.8% (inactive),-4.4% (inactive),22.3% (active),-5.7% (inactive),-1% (inactive),-20.5% (inactive)
CCCCC/C(C=O)=C\c1ccccc1,0.8% (inactive),4.5%,1% (inactive),-20.6% (inactive),30.3% (inactive),0.1% (inactive),1.1% (inactive),12.8% (inactive),-11.3% (inactive)
CC1(C)S[C@@H]2[C@H](NC(=O)C(c3ccccc3)S(=O)(=O)O)C(=O)N2[C@H]1C(=O)O (some centres not stated),1.3% (inactive),1.4%,-0.05% (inactive),5.8% (inactive),-2.3% (inactive),3.6% (inactive),1.3% (inactive),-0.2% (inactive),-1.8% (inactive)
COc1cc(C(=O)OC(COCCC(C)C)CN2CCOCC2)cc(OC)c1OC (configuration not stated),0.4% (inactive),2.6%,1.9% (inactive),-9.2% (inactive),0.7% (inactive),13.1% (inactive),18.4% (inactive),39.2% (inactive),2.2% (inactive)
COc1cccc2c1C(=O)c1c(O)c3c(c(O)c1C2=O)C[C@@](O)(C(=O)CO)C[C@@H]3O[C@H]1C[C@H](N)[C@H](O[C@@H]2CCCCO2)[C@H](C)O1,26.6% (active),79.4%,0.2% (inactive),78.8% (active),-67.7% (active),-0.8% (inactive),66.5% (active),81% (active),76% (active)
C=CCOc1cc(Cl)ccc1C(=O)NCCN(CC)CC,-0.4% (inactive),0.3%,16.7% (inactive),11% (inactive),-13% (inactive),9.1% (inactive),30% (inactive),32.4% (inactive),-3.9% (inactive)
O=C(Nc1ccc(Oc2ccc(Cl)cc2)c(Cl)c1)c1cc(I)cc(I)c1O,6.2% (inactive),1.3%,0.2% (inactive),122% (active),109% (active),29.8% (active),128% (active),161% (active),102% (active)
CCCCCC=CCC=CCCCCCCCC(=O)OCC,1.6% (inactive),-0.5%,-1.8% (inactive),-40% (inactive),7.8% (inactive),8.5% (inactive),17.5% (inactive),30.9% (inactive),54.5% (active)
